Measured values reported in PubChem BioAssay (NCI).
About 79,000 compounds went through this panel and 15% of them were active in at least one assay; those are over-represented in the sample as a whole. Activity calls are given as the source filed them. Cut-off read from the data, not from the text of the source: active = growth inhibition above about 70%; inactive = the rest.

What was measured:
[1] = NCI Yeast Anticancer Drug Screen. Data for the rad50 strain (AID 155);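 note: 0% = growth of vehicle-only cultures of the same strain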; conditions: S. cerevisiae rad50 strain growth inhibition, active compounds read high
Method in brief: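 Relative growth inhibition (compound vs vehicle) was measured in yeast with a defined repair-gene alteration.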

[2] = NCI Yeast Anticancer Drug Screen. Data for the mec2-1 strain (AID 157); conditions: S. cerevisiae mec2-1 strain, active compounds read high
Method in brief: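 Test agents were screened against the mec2-1 yeast strain, with defined DNA repair or cell cycle alteration. Growth was scored as inhibition against vehicle-only controls.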

[3] = NCI Yeast Anticancer Drug Screen. Data for the sgs1 mgt1 strain (AID 161);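 note: 0% = growth of cultures given vehicle only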; conditions: S. cerevisiae sgs1 mgt1 strain, active compounds read high
Method in brief: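 Inhibition of yeast growth, normalised to vehicle-treated controls, is reported for a strain bearing genetic alterations in DNA damage repair.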

[4] = NCI Yeast Anticancer Drug Screen. Data for the cln2 rad14 strain (AID 165);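 note: 0% = growth equal to vehicle treated cultures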; conditions: S. cerevisiae cln2 rad14 strain, active compounds read high
Method in brief: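 Growth of compound-exposed yeast (cln2 rad14 genotype) measured and expressed as inhibition relative to vehicle.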

[5] = NCI Yeast Anticancer Drug Screen. Data for the bub3 strain (AID 167); conditions: S. cerevisiae bub3 mutant strain, active compounds read high
Method in brief: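 Screening used yeast with an engineered genetic alteration affecting cell cycle control. Compound-exposed cultures were compared with vehicle cultures, and reduced growth was taken as inhibition.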

[6] = NCI Yeast Anticancer Drug Screen. Data for the mlh1 rad18 strain (AID 175); conditions: S. cerevisiae mlh1 rad18 strain growth inhibition, active compounds read high
Method in brief: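 In this whole-cell yeast screen, a strain with altered DNA damage repair is challenged with compound, and its growth is measured against matched vehicle-treated controls.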

[7] = at 5.0 µM (retest, dose inferred, filed as 0.5)
[8] = at 50.0 µM (retest, dose inferred, filed as 5.0)

Measured: growth inhibition

CC(C)(C)CC(C)(C)c1ccc(O)cc1O
active: [1]; [8] 99% | [1]; at 50.0 µM 99.5% | [2]; [8] 99% | [2]; at 50.0 µM 99.5% | [3]; [8] 99% | [3]; at 50.0 µM 99.2% | [4]; [8] 98% | [4]; at 50.0 µM 98.8% | [5]; [8] 99% | [5]; at 50.0 µM 98.8% | [6]; [8] 99% | [6]; at 50.0 µM 99.3%
inactive: [1]; [7] 7% | [2]; [7] 7% | [3]; [7] -3% | [4]; [7] 2% | [5]; [7] 36% | [6]; [7] 6%

CC(=O)c1c2c(cc3c1CC1(C3)Cc3cc4c(c(C(=O)O)c3C1)CCCC4)CCCC2 (configuration not stated) (tested in a mixture with another compound)
active: [1]; [7] 90% | [1]; [8] 99% | [1]; at 50.0 µM 77.7% | [2]; [7] 84% | [2]; [8] 99% | [2]; at 50.0 µM 97% | [3]; [7] 94% | [3]; [8] 99% | [3]; at 50.0 µM 97.8% | [4]; [7] 94% | [4]; [8] 99% | [4]; at 50.0 µM 97.9% | [5]; [7] 82% | [5]; [8] 99% | [5]; at 50.0 µM 96% | [6]; [7] 96% | [6]; [8] 99% | [6]; at 50.0 µM 98%

CCCCCC(/C=N/Nc1nc(C)cc(=O)[nH]1)=C\c1ccccc1
active: [3]; [8] 81% | [5]; [8] 83% | [6]; at 50.0 µM 70.5%
inactive: [1]; [7] 9% | [1]; [8] 45% | [1]; at 50.0 µM 31.3% | [2]; [7] -1% | [2]; [8] 50% | [2]; at 50.0 µM 30.8% | [3]; [7] 3% | [3]; at 50.0 µM 29.9% | [4]; [7] 3% | [4]; [8] 39% | [4]; at 50.0 µM 44.1% | [5]; [7] -1% | [5]; at 50.0 µM 53% | [6]; [7] -8% | [6]; [8] 37%

CC1(c2ccc(Cl)cc2)OC(=O)C(=Cc2ccc([N+](=O)[O-])s2)C(=O)O1 (configuration not stated)
inactive: [1]; [7] 26% | [1]; at 50.0 µM 51.5% | [2]; [7] 15% | [2]; at 50.0 µM 40.4% | [3]; [7] 49% | [4]; [7] 44% | [4]; at 50.0 µM 52.4% | [5]; [7] 45% | [6]; [7] 18%
active: [1]; [8] 99% | [2]; [8] 99% | [3]; [8] 99% | [3]; at 50.0 µM 88.9% | [4]; [8] 99% | [5]; [8] 99% | [5]; at 50.0 µM 84.7% | [6]; [8] 82% | [6]; at 50.0 µM 92.9%

N#CCCN(CCC#N)Cc1c(O)c(O)c(CN(CCC#N)CCC#N)c2ccccc12
inactive: [1]; [7] -2% | [1]; [8] 12% | [1]; at 50.0 µM 61.1% | [2]; [7] -1% | [2]; [8] 41% | [2]; at 50.0 µM 48% | [3]; [7] -10% | [3]; [8] 46% | [3]; at 50.0 µM 59.2% | [4]; [7] 0% | [4]; [8] -7% | [4]; at 50.0 µM 46.2% | [5]; [7] -3% | [5]; [8] 26% | [5]; at 50.0 µM 54% | [6]; [7] -4% | [6]; [8] 25% | [6]; at 50.0 µM 59%

Cc1n[n+]([O-])c(C)cc1[N+](=O)[O-]
inactive: [1]; [7] 0% | [1]; [8] 50% | [2]; [7] 4% | [2]; [8] 32% | [2]; at 50.0 µM 44.6% | [3]; [7] 17% | [4]; [7] -5% | [4]; [8] 42% | [5]; [7] -8% | [5]; [8] 16% | [5]; at 50.0 µM 65% | [6]; [7] 58%
active: [1]; at 50.0 µM 93.7% | [3]; [8] 87% | [3]; at 50.0 µM 85.6% | [4]; at 50.0 µM 76.5% | [6]; [8] 94% | [6]; at 50.0 µM 92.2%

CC1/C=C/C=C/CC/C=C/C=C/C=C/C=C/C(OC2OC(C)C(O)C(N)C2O)CC2OC(CC(O)C(O)CCC(O)CC(O)CC(O)CC(=O)OC(C)C(C)C1O)CC(O)C2C(=O)O (configuration not stated)
active: [1]; [7] 98% | [1]; [8] 100% | [1]; at 50.0 µM 99.3% | [2]; [7] 96% | [2]; [8] 100% | [2]; at 50.0 µM 99.3% | [3]; [8] 100% | [3]; at 50.0 µM 99.2% | [4]; [7] 93% | [4]; [8] 100% | [4]; at 50.0 µM 99.1% | [5]; [7] 99% | [5]; [8] 100% | [5]; at 50.0 µM 99.2% | [6]; [7] 97% | [6]; [8] 99% | [6]; at 50.0 µM 98.5%
inactive: [3]; [7] 56%

Nc1ccc2ccccc2c1N=Nc1ccccc1
inactive: [1]; [7] 6% | [2]; [7] 0% | [3]; [7] 3% | [4]; [7] -8% | [5]; [7] 0% | [6]; [7] 2%
active: [1]; [8] 97% | [1]; at 50.0 µM 98.3% | [2]; [8] 99% | [2]; at 50.0 µM 99% | [3]; [8] 98% | [3]; at 50.0 µM 99.1% | [4]; [8] 96% | [4]; at 50.0 µM 96.6% | [5]; [8] 98% | [5]; at 50.0 µM 98.5% | [6]; [8] 92% | [6]; at 50.0 µM 97.6%

ICCCCSc1cc(-c2ccccc2)[o+]c2ccccc12
active: [1]; [8] 92% | [1]; at 50.0 µM 93% | [2]; at 50.0 µM 72.2% | [3]; [8] 75% | [3]; at 50.0 µM 75.2% | [5]; [8] 85% | [5]; at 50.0 µM 75.4% | [6]; [8] 71% | [6]; at 50.0 µM 88.8%
inactive: [1]; [7] 23% | [2]; [7] 10% | [2]; [8] 51% | [3]; [7] 19% | [4]; [7] 1% | [4]; [8] 49% | [4]; at 50.0 µM 24.3% | [5]; [7] 7% | [6]; [7] 11%
